Results on 40 compounds are retold here after PubChem BioAssay (Tox21).

Each structure is given as a SMILES string. Records with an inconclusive call do not appear. A call without a number means that no potency is given here. Activity calls are given as the source filed them. Calls follow the shape of the dose curve; as a rule, active = well fitted inhibition curve with a large enough effect in the repeat runs; inconclusive = weak or mixed curves; inactive = no such curve, though single readings can be large or run the other way.
Potency is read from the fitted curve at half-maximal effect.

The experiment can be described thus: qHTS assay to identify small molecule antagonists of the thyroid receptor (TR) signaling pathway (AID 743065). Also: nearly all actives have a fitted effect of over 55% in size. Particulars: GH3.TRE-Luc, T3-stimulated luciferase inhibition, 23.5 h; series mostly up to 70.3 µM. From the text: U.S. Tox21 Program National Center for Advancing Translational Sciences [NCATS] NIH Chemical Genomics Center [NCGC] U.S. Environmental Protection Agency [EPA] National Institutes of Environmental Health Sciences [NIEHS] National Toxicology Program [NTP] U.S. Food and Drug Administration [FDA] Tox21 Assay Overview: Thyroid receptor (TR), a nuclear hormone receptor, plays an important role in development, proliferation, differentiation, metabolism, brain function, and cardiovascular system. […] To profile the Tox21 10K compound library in TR signaling, a cell-based GH3-TRE-Luc assay (GH3.TRE-Luc cell line, developed by the laboratory of Dr. Albertinka J. Murk, Wageningen University) was used to measure the inhibition of TR. GH3 (rat pituitary tumor) cells stably expressing a TR activity sensor consisting of two TR response elements and a luciferase reporter gene.
Tox21 Assay Protocol Summary: GH3.TRE-Luc cells were dispensed at 1500 cells/4 uL/well into 1536-well white solid bottom plates using a Multidrop Combi dispenser (Thermo Fisher Scientific Inc., Waltham, MA). After the assay plates were incubated at 37 C for 4 hours, 23 nL of library compound or DMSO controls was transferred to the assay plates by a pintool station (Kalypsys, San Diego, CA), followed by addition of 1 ul of T3 (1 nM, final concentration in the wells) to stimulate TR transactivation. The assay plates were incubated at 37 C for 23.5 h, and then 1 uL of CellTiter-Fluor reagent (Promega, Madision, WI) of measuring cytotoxicity was added to each well using a Bioraptr Flying Reagent Dispenser (FRD) workstation (Beckman Coulter, Indianapolis, IN, USA). The plates were incubated at 37 C and 5% CO2 for additional 30 min, and fluorescence intensity was measured by a ViewLux plate reader (PerkinElmer, Shelton, CT). For measuring luciferase reporter gene activity, 4 uL of ONE-Glo Luciferase Assay reagent (Promega) was added to each well using a Bioraptr FRD (Beckman Coulter), followed by 30 min incubation at room temperature. The luminescence intensity of plates was recorded by a ViewLux plate reader (PerkinElmer, Shelton, CT).
For `CC1CCc2nccnc21` (stereo not given), the Potency result was “inactive”.
As for `NC(=O)CCCCC(N)=O`, the Potency entry is “inactive”.
Take `CC(C)(O)CCc1ccccc1`: the Potency result is “inactive”.
Under `CC(C)(C)C(O)/C=C/c1ccc2c(c1)OCO2` (stereo not given) stands “inactive”; under `CC12CC3CC(C)(C1)CC(N)(C3)C2`, 29.8 µM (active).
To `CCN(CC)c1ccc(C(=C2C=CC(=[N+](CC)CC)C=C2)c2ccc(S(=O)(=O)O)cc2S(=O)(=O)[O-])cc1` belongs 19.3 µM (active); to `CC1CCC(C(C)CS)CC1S` (stereo not given), “inactive”; to `CC(CCc1ccc(O)cc1)NCCc1ccc(O)c(O)c1` (stereo not given), “inactive”.
Under `CCCCCCC(O)CCCCCCCCCCC(=O)OC` (stereo not given) stands “inactive”; under `CC(C)(C)C1(CCc2ccc(Cl)cc2)CO1` (stereo not given), “inactive”.
Take `CCCCCC`: the Potency entry was “inactive”.
To `CCCCCCCCCCCCCCN(C)C` belongs “inactive”.
To `CC(C)N=C=NC(C)C` belongs “inactive”; to `CCC(=O)OCc1ccc(OC)cc1`, “inactive”; to `Nc1ccc(F)cc1`, “inactive”.
Under `O=C1OC[C@H](Cc2cccc(O)c2)[C@H]1Cc1cccc(O)c1` stands “inactive”.
With `O=C(O)c1cccc(Oc2ccccc2)c1`, the Potency result is “inactive”.
To `COc1ccc(CCN(C)CCCN2CCc3cc(OC)c(OC)cc3CC2=O)cc1OC` belongs “inactive”; to `COC(=O)C1=C(C)NC(C)=C(C(=O)OC(C)(C)CN(C)CCC(c2ccccc2)c2ccccc2)C1c1cccc([N+](=O)[O-])c1` (stereo not given), 6.68 µM (active).
To `O=C(O)CN1C(=O)c2cccc3cccc(c23)C1=O` belongs “inactive”; to `O=C(CCS)OCC(COC(=O)CCS)(COC(=O)CCS)COC(=O)CCS`, “inactive”; to `c1ccc(CNc2ncnc3c2ncn3C2CCCCO2)cc1` (stereo not given), “inactive”.
With `Cc1cc([N+](=O)[O-])ccc1N`, the Potency result was “inactive”.
Under `C=C(C)c1ccccc1` stands “inactive”; under `COc1cc(NS(=O)(=O)c2ccc(N)cc2)nc(C)n1`, “inactive”.
`CCCCCCOC(=O)CCCCC`: the Potency entry is “inactive”.
To `CC(=O)NNC(C)=O` belongs “inactive”; to `O=C(O)CCC(=O)OC[C@@H](NC(=O)C(Cl)Cl)[C@H](O)c1ccc([N+](=O)[O-])cc1`, “inactive”; to `COC(=O)c1sccc1S(N)(=O)=O`, “inactive”.
As to `Cc1cccc(C)c1NC(=O)c1cc(S(N)(=O)=O)c(Cl)cc1O`, the Potency entry was “inactive”.
On to `CNCc1ccc(NC(=O)c2c[nH]c3c2C(=O)CCC3)cc1`, for which the Potency entry is “inactive”.
Under `OCC(CO)n1cnc(-c2ccc(F)cc2)c1-c1ccnc(Oc2ccccc2)n1` stands “inactive”.
To `Nc1cccc2c(N)cccc12` belongs “inactive”; to `Nc1nc(-c2ccc([N+](=O)[O-])cc2)cs1`, “inactive”; to `O=c1[nH][nH]c(=O)c2cc([N+](=O)[O-])ccc12`, “inactive”.
In the case of `CC(C)c1ccc(C#N)cc1`, the Potency result was “inactive”.
To `CN1C(CSCC(F)(F)F)Nc2cc(Cl)c(S(N)(=O)=O)cc2S1(=O)=O` (stereo not given) belongs “inactive”.
Turning to `Cc1c(C2(c3cc(Br)c(O)c(Br)c3C)OS(=O)(=O)c3ccccc32)cc(Br)c(O)c1Br`, the Potency was 21 µM (active).
Under `Cc1cccc2sc(N)nc12` stands “inactive”.
To `O=C(Nc1ccc(C(=O)O)c(O)c1)c1ccccc1` belongs “inactive”.
